In the supplement of paper PMC13380429:

Columns and labels:
[1] = tested on: Vero E6 infected with SARS-CoV-2; assay: morphology score (similarity to uninfected cells); higher = more like uninfected cells; details: 24 h
[2] = tested on: Vero E6 infected with SARS-CoV-2; assay: SARS-CoV-2 infection rate relative to infected DMSO; higher = more infection, active = 60 or less; details: 24 h

Compound | morphology score [1] | SARS-CoV-2 infection rate [2]
CC[N+](CC)(CC)CCOc1cccc(OCC[N+](CC)(CC)CC)c1OCC[N+](CC)(CC)CC [gallamine-triethiodide] (10 µM) | -0.128 | 112% (inactive)
OC[C@H]1O[C@H](O[C@]2(CCl)O[C@H](CCl)[C@@H](O)[C@@H]2O)[C@H](O)[C@@H](O)[C@H]1Cl [sucralose] (10 µM) | 0.0888 | 97% (inactive)
Nc1ccn(C[C@@H](CO)OCP(=O)(O)O)c(=O)n1 [cidofovir] (10 µM) | 0.0279 | 108% (inactive)
CN1C[C@@H]2CN(c3ccc(-c4ccccc4)nn3)C[C@@H]2C1 (10 µM) | 0.149 | 91% (inactive)
Oc1ccc(C2(c3ccccc3F)CCC(F)(F)CC2)cc1 (10 µM) | 0.0902 | 93% (inactive)
NC(=O)CN1CC(c2ccccc2)CC1=O (stereo not drawn) [phenylpiracetam] (10 µM) | 0.175 | 94% (inactive)
CC(=O)N(CC(O)CN(C(C)=O)c1c(I)c(C(=O)NCC(O)CO)c(I)c(C(=O)NCC(O)CO)c1I)c1c(I)c(C(=O)NCC(O)CO)c(I)c(C(=O)NCC(O)CO)c1I (stereo not drawn) [iodixanol] (10 µM) | -0.0966 | 114% (inactive)
Nc1ncnc2c1nc(Br)n2[C@@H]1O[C@@H]2COP(=O)(O)O[C@H]2[C@H]1O [8-bromo-cAMP] (10 µM) | 0.422 | 102% (inactive)
COc1cc(Br)c(S(=O)(=O)Nc2ccc(C(F)(F)F)c(O[C@@H]3CCN(C)C3)c2)cc1OC (10 µM) | 0.024 | 104% (inactive)
CN(C)C/C=C/C(=O)Nc1ccc(C(=O)Nc2cccc(Nc3ncc(Cl)c(-c4c[nH]c5ccccc45)n3)c2)cc1 (10 µM) | -0.108 | 94% (inactive)
N#Cc1ccccc1OCC(O)CNCCNC(=O)Nc1ccccc1 (stereo not drawn) (10 µM) | -0.0291 | 109% (inactive)
Cn1nc(-c2ccc(C(F)(F)F)cc2)nc2c(=O)n(C)c(=O)nc1-2 [walrycin-B] (0.833333 µM) | 0.4 | 86.5% (inactive)
O=c1ccc2ccc(O)c(O)c2o1 [daphnetin] (10 µM) | 0.0316 | 110% (inactive)
Cc1ncc(CN2CC=C(c3ccccc3)CC2)c(N)n1 (10 µM) | 0.0617 | 108% (inactive)
Cc1cn([C@H]2C[C@H](N=[N+]=[N-])[C@@H](CO)O2)c(=O)[nH]c1=O [zidovudine] (10 µM) | -0.144 | 108% (inactive)
COc1cc(NS(=O)(=O)c2ccc(N)cc2)ncn1 [sulfamonomethoxine] (10 µM) | 0.102 | 89.5% (inactive)
Cn1cc(-c2ccc3ncc(Cc4ccc5ncccc5c4)n3n2)cn1 (10 µM) | 0.442 | 83% (inactive)
Cc1ccccc1C(=O)Nc1ccc(C(=O)N2CCCC(O)c3cc(Cl)ccc32)c(C)c1 (stereo not drawn) [tolvaptan] (10 µM) | 0.0857 | 120% (inactive)
O=C(CCCN1CCC2(CC1)C(=O)NCN2c1ccccc1)c1ccc(F)cc1 [spiperone] (10 µM) | 0.763 | 22% (active)
CCCCN(CCCC)C(=O)CN1C[C@H](c2ccc3c(c2)OCO3)[C@@H](C(=O)O)[C@@H]1c1ccc(OC)cc1 [atrasentan] (10 µM) | 0.0179 | 108% (inactive)
O=C(O)c1cc(O)c2c(c1)C(=O)c1cccc(O)c1C2=O [rhein] (10 µM) | 0.272 | 99.5% (inactive)
O=C(Nc1cc(Oc2cc(F)c(NC(=O)C3(C(=O)Nc4ccc(F)cc4)CC3)cc2F)ccn1)C1CC1 [altiratinib] (10 µM) | 0.122 | 88.5% (inactive)
CN(C)c1ccc(/C=C2\C(=O)Nc3ccccc32)cc1 (10 µM) | 0.175 | 101% (inactive)
NC(=O)C[C@H](N)C(=O)O [L-asparagine] (10 µM) | 0.14 | 94% (inactive)
CCCCC[C@H](O)/C=C/[C@H]1[C@H](O)CC(=O)[C@@H]1CCCCCCC(=O)O [alprostadil] (10 µM) | 0.11 | 90.5% (inactive)
Cn1c(-c2ccccc2)nnc1S(C)(=O)=O (10 µM) | 0.268 | 86.5% (inactive)
c1ccc2sc(SNC3CCCCC3)nc2c1 [N-cyclohexyl-2-benzothiazolesulfenamide] (10 µM) | -0.00896 | 106% (inactive)

Compound | morphology score [1] | SARS-CoV-2 infection rate [2]
c1ccc(CNc2ncnc3[nH]cnc23)cc1 [6-benzylaminopurine] (10 µM) | 0.186 | 99% (inactive)
N#CCCCSC(=N)N [kevetrin] (10 µM) | 0.195 | 92% (inactive)
CCc1cc2c(cc1N1CCC(N3CCOCC3)CC1)C(C)(C)c1[nH]c3cc(C#N)ccc3c1C2=O [alectinib] (10 µM) | 0.135 | 106% (inactive)
COc1cc(N)c(Cl)cc1C(=O)NC1CCN(Cc2ccccc2)CC1 [clebopride] (10 µM) | -0.0118 | 110% (inactive)
C#Cc1cccc(Nc2ncnc3cc4c(cc23)OCCOCCOCCO4)c1 [icotinib] (0.833333 µM) | -0.00998 | 117% (inactive)
S=C(NCCc1ccccn1)Nc1ccc(Br)cn1 [trovirdine] (10 µM) | 0.00939 | 110% (inactive)
CC[C@@H](C)CNCC(=O)N1CCc2sccc2[C@@H]1COc1cccc(C)c1 (10 µM) | 0.447 | 58.5% (active)
Cc1ccc(S(=O)(=O)NC(=O)NN2CCCCCC2)cc1 [tolazamide] (10 µM) | 0.103 | 100% (inactive)
COc1cc2ncnc(Nc3ccc(F)c(Cl)c3)c2cc1NC(=O)/C=C/CN1CCCCC1 [dacomitinib] (0.833333 µM) | -0.0483 | 103% (inactive)
CC(=O)O[C@@H]1CC[C@@]2(C)[C@@H](CC[C@]3(C)[C@@H]2C(=O)C=C2[C@@H]4[C@@H](C)[C@H](C)CC[C@]4(C)CC[C@]23C)[C@@]1(C)C(=O)O [acetyl-11-keto-beta-boswellic-acid] (10 µM) | 0.104 | 105% (inactive)
CC(C)[C@]12O[C@H]1[C@@H]1O[C@]13[C@]1(O[C@H]1C[C@H]1C4=C(CC[C@@]13C)C(=O)OC4)[C@@H]2O [triptolide] (10 µM) | 0.381 | 89% (inactive)
CN(Cc1ccccc1)C(=O)[C@H](Cc1ccc2ccccc2c1)NC(=O)[C@@H]1CCCN1C(=O)Nc1ccccc1[N+](=O)[O-] (10 µM) | 0.00351 | 108% (inactive)
CCOC(=O)c1cc(C#N)c(N2CCC(C(=O)NS(=O)(=O)Cc3ccccc3)CC2)nc1C (10 µM) | 0.128 | 108% (inactive)
Nc1ccc(C(=O)NCC(=O)O)cc1 [4-aminohippuric-acid] (10 µM) | -0.0582 | 108% (inactive)
Cc1oc2ccccc2c1CNC(=O)NCc1cccs1 (10 µM) | 0.0505 | 100% (inactive)
Cc1c(C)c2c(c(C)c1O)CCC(C)(COc1ccc(CC3SC(=O)NC3=O)cc1)O2 (stereo not drawn) [troglitazone] (10 µM) | 0.342 | 89% (inactive)
c1cc2c(cc1[C@H]1OC[C@H]3[C@@H]1CO[C@@H]3c1ccc3c(c1)OCO3)OCO2 [sesamin] (10 µM) | -0.0737 | 120% (inactive)
Nc1ncnc2c1ncn2[C@@H]1O[C@H](CO)[C@@H](O)[C@H]1O [adenosine] (10 µM) | 0.0109 | 109% (inactive)
NCCc1c[nH]c2ccc(C(N)=O)cc12 [5-carboxamidotryptamine] (10 µM) | 0.0259 | 103% (inactive)
CCCC1(CCC)CCC2(CCN(CCCN(CC)CC)C2)CC1 [atiprimod] (0.833333 µM) | 0.283 | 82.5% (inactive)
CC(=O)N1CCC(C(=O)N(CCCN2CCC(Cc3ccc(C(N)=O)cc3)CC2)c2ccc(C)c(Cl)c2)CC1 (10 µM) | 0.0284 | 107% (inactive)
CCCCCN(CCCOC)C(=O)[C@@H](CCC(=O)O)NC(=O)c1ccc(Cl)c(Cl)c1 [dexloxiglumide] (10 µM) | 0.0908 | 107% (inactive)
COc1cc(C(=O)NS(=O)(=O)c2ccccc2C)ccc1Cc1cn(C)c2ccc(NC(=O)OC3CCCC3)cc12 [zafirlukast] (10 µM) | 0.282 | 105% (inactive)
C=C[C@@H]1C[C@]1(NC(=O)[C@@H]1C[C@@H](Oc2ncc(OC)c3ccc(Cl)cc23)CN1C(=O)[C@@H](NC(=O)OC(C)(C)C)C(C)(C)C)C(=O)NS(=O)(=O)C1CC1 [asunaprevir] (10 µM) | 0.192 | 85% (inactive)
C[C@]12CC[C@@H]3c4ccc(OS(=O)(=O)O)cc4CC[C@H]3[C@@H]1CCC2=O [estropipate] (10 µM) | 0.227 | 99% (inactive)
NC(=O)CN1C=CCC(C(N)=O)=C1 [caricotamide] (10 µM) | 0.109 | 106% (inactive)
N#CC(c1ccccc1)(c1ccccc1)c1ccccc1Cl (10 µM) | 0.164 | 89% (inactive)
